We go through 17 compounds from PubChem BioAssay.

Assay [1] is described as follows: binders of probe aFSTL3 on microarray, primary screen, stem cell growth factor project, biochemical, small-molecule microarray, fluorescence 635/667 (AID 1064).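 Also: measures binding of the biotinylated anti-FSTL3 antibody to printed compounds.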 The conditions noted are these: higher = more signal.
Assay [2] can be described thus: binders from COS7 lysate, DM2A8 probe, primary screen, torsin A project, cell lysate, small-molecule microarray, fluorescence 635/667 (AID 1065). The note with it: higher = more signal, COS7 lysate expressing mutant human TOR1A.
Assay [3] in a line: binders of probe aFGF2 on microarray, primary screen, stem cell growth factor project, biochemical, small-molecule microarray, fluorescence 635/667 (AID 1067).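 Also: measures binding of biotinylated aFGF2 protein to printed compounds on slides; z-score merges feature fluorescence and signal-to-noise across triplicate slides.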 The note with it: higher = more signal.
Assay [4] in a line: binders of probe aFGF10 on microarray, primary screen, stem cell growth factor project, biochemical, small-molecule microarray, fluorescence 635/667 (AID 1071).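 Also: score merges 667 nm spot intensity and signal to noise from triplicate slides.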 The conditions noted are these: higher = more signal.
For assay [5], the target named is Neurogenic locus notch homolog protein 2 (Homo sapiens) (UniProt Q04721). The experiment in a line: Notch2 binders on small-molecule microarrays, primary screen, biochemical, small-molecule microarray, 635 nm fluorescence, stem cell growth factors (AID 1073). The note with it: Notch2 binding, higher = more signal.
Assay [6] addresses Pro-neuregulin-1, membrane-bound isoform (Homo sapiens) (UniProt Q02297). The experiment in a line: NRG1 binders on small-molecule microarrays, primary screen, psychiatric disease protein project, biochemical, small-molecule microarray, fluorescence 635/667 (AID 1075).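 Also: score combines 667 nm spot fluorescence with signal to noise.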 The note with it: NRG1 binding, 635 nm fluorescence, higher = more signal.
Assay [7] relates to Neuregulin-1 EGF-like domain. The experiment in a line: binders of neuregulin-1 EGF-like domain, primary screen, biochemical, small-molecule microarray, 635 nm fluorescence (AID 1081).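 Also: binding of the protein to compounds printed on small-molecule microarray slides.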 The note with it: small-molecule microarray binding, higher = more signal.
The nature of assay [8]: FRG1 promoter luciferase signal modulators, primary screen, FRG1 inhibition for FSHD, cell-based, C2C12 myotubes, firefly/Renilla luciferase, luminescence (AID 1084). The note with it: higher = more signal, called active from +8 up or from −8 down.
Assay [9] in a line: binders of probe aFST on microarray, primary screen, stem cell growth factor project, biochemical, small-molecule microarray, fluorescence 635/667 (AID 1086).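 Also: score merges 667 nm fluorescence with signal-to-noise of each printed compound spot.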 The conditions noted are these: higher = more signal.
A short description of assay [10]: binders of probe aHhip on microarray, primary screen, stem cell growth factor project, biochemical, small-molecule microarray, fluorescence 635/667 (AID 1087).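 Also: score merges spot fluorescence at 667nm with spot signal to noise ratio.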 The conditions noted are these: higher = more signal.

The source made the active and inactive calls.

Pro-neuregulin-1, membrane-bound isoform (Homo sapiens), sequence (Q02297 whole entry, looked up, the tested form may be a part, canonical isoform): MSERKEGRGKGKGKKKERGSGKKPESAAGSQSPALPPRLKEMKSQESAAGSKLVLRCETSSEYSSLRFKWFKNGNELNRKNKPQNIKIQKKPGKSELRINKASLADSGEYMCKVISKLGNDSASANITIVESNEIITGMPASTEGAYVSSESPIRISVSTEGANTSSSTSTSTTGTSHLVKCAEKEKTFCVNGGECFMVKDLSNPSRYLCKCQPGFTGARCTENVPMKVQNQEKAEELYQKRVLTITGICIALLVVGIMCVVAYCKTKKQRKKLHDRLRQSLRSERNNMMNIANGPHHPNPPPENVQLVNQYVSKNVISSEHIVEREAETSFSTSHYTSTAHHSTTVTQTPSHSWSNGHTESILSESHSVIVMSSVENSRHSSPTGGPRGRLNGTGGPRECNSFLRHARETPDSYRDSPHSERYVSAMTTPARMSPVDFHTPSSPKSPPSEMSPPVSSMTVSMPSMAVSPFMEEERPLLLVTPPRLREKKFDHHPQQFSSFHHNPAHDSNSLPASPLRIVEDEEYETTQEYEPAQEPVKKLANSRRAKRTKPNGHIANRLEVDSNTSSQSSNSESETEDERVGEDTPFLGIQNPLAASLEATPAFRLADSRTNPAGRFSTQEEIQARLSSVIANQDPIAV
Neurogenic locus notch homolog protein 2 (Homo sapiens), sequence (Q04721 whole entry, looked up, canonical isoform): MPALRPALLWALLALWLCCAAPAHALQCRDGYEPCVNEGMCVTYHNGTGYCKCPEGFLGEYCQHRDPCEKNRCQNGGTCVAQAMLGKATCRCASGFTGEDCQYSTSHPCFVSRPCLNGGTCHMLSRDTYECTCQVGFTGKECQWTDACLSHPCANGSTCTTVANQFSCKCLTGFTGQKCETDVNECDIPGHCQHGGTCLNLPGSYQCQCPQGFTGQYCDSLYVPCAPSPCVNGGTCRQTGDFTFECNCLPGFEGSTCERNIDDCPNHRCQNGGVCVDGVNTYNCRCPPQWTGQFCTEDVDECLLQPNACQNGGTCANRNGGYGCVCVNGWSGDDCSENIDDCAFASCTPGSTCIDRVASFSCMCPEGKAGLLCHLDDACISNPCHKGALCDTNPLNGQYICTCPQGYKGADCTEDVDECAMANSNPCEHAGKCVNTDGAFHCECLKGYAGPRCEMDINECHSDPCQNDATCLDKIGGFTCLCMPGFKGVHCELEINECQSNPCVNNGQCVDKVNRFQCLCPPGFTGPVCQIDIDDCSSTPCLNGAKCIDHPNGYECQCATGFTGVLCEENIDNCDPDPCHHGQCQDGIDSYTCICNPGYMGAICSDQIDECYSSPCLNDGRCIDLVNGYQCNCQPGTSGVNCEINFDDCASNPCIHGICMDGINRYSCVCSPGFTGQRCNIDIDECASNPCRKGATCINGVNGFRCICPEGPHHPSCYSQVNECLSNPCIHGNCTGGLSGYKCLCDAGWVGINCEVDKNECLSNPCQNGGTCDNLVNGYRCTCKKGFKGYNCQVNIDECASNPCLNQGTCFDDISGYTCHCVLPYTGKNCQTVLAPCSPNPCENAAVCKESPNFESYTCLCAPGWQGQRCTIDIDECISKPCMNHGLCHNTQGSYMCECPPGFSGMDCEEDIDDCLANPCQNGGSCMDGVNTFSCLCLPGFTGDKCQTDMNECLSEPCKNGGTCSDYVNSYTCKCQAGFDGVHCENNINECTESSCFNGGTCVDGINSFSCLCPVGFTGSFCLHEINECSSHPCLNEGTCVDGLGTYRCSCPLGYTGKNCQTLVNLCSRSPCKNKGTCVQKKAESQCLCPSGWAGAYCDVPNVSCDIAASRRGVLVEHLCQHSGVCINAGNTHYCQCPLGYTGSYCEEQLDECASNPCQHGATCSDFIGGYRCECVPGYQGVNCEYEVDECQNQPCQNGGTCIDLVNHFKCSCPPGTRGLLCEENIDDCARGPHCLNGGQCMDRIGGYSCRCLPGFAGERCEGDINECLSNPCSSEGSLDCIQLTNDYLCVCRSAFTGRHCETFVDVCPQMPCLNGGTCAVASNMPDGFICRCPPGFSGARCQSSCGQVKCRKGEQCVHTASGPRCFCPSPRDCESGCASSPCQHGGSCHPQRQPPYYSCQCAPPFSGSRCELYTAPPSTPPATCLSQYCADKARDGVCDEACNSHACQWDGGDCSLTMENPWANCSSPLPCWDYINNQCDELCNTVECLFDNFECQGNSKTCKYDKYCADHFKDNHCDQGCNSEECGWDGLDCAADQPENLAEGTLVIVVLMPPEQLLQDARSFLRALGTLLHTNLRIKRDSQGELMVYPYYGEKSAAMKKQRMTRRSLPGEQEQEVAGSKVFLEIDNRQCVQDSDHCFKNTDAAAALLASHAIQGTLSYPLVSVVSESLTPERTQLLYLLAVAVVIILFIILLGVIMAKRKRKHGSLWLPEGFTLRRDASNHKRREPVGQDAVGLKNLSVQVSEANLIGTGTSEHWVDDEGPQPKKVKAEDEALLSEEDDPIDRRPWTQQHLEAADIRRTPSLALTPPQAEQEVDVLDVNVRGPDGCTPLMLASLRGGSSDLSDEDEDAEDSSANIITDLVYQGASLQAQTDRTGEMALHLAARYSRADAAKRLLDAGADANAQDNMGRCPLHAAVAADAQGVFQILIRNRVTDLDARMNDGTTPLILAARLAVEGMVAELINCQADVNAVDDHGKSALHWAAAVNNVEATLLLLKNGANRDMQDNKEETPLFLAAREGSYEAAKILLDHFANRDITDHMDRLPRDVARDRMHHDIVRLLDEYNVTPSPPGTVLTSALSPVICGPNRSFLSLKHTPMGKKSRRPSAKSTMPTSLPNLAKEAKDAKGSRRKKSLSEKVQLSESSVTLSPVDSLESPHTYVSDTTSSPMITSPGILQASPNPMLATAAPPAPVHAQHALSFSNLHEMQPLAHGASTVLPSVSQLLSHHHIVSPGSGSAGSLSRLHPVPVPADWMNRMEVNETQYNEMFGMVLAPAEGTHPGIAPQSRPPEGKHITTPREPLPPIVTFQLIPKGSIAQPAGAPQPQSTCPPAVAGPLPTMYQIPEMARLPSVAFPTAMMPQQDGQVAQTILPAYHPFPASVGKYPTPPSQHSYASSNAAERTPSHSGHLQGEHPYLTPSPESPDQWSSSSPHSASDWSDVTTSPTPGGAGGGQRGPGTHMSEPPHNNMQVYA

In the case of `C=C(C)C1CCC(C(O)C2C=CC3C(=O)N(C)C(=O)C3N2N2CCCCC2)CC1` (stereo not given), the composite z-score in assay [1] is 0.207; in [2] it was -0.222; in [3], 0.118; in assay [4], 0.82; in [5], 1.62; in assay [6] it was 1.45. In addition, the composite z-score in [7] was found to be 1.24; in [9] it was 1.23; in assay [10] it was 0.134. In addition, the z-score in [8] is 1.17 (inactive).

Take `CCCCCCCCCCC(O)C1C=CC2C(=O)N(C)C(=O)C2N1Nc1ccc([N+](=O)[O-])cc1[N+](=O)[O-]` (stereo not given): the composite z-score in [1] was -0.222; in assay [2], -0.254; in assay [3] it was 0.0772; in [4], 0.131; in assay [5], 1.55; in assay [6], 1.12. Moreover, the composite z-score in assay [7] is 0.975; in [9], 0.839; in assay [10], -0.0994. In assay [8], the z-score is 0.262 (inactive).

`CCOC(=O)[C@H]1[C@@H]2C(=O)N3CCC[C@H]3[C@H](O[Si](C(C)C)(C(C)C)C(C)C)[C@H]2C=C2CCN(S(=O)(=O)c3ccc(C)cc3)C[C@H]21`: the composite z-score is -0.646 in assay [1]; 0.336 in assay [2]; -0.118 in [3]; 0.248 in assay [4]; 0.966 in [5]; 0.319 in assay [6]. The composite z-score is 1.08 in assay [7], 0.125 in [9] and -0.164 in assay [10]. Also, the z-score in assay [8] was -0.647 (inactive).

As to `COc1cc(OC)c(C(O)C2C=CC3C(=O)N(C)C(=O)C3N2NC(=O)OC(C)(C)C)cc1Br` (stereo not given), the composite z-score in assay [1] was 0.411; in assay [2] it was -0.381; in assay [3] it was 0.232; in [4], 0.843; in assay [5], 1.76; in assay [6], 1.85. For the same compound, the composite z-score was 1.37 in [7], 1.84 in assay [9] and 0.0522 in assay [10]. In addition, the z-score in [8] was -0.612 (inactive).

Take `COC(=O)CCCCCCC(=O)Nc1ccc(NC(=O)CCCC[P+](c2ccccc2)(c2ccccc2)c2ccccc2)cc1`: the composite z-score in assay [1] is -0.493; in [2] it was 0.725; in assay [3], -0.0639; in assay [4] it was 0.695; in assay [5] it was 0.336; in assay [6], -0.31. Also, the composite z-score is 0.166 in assay [7], 0.352 in assay [9] and -0.0296 in [10]. In assay [8], the z-score was 0.789 (inactive).

Take `O=C1OCC=C[C@H]2OC34C=CCN(Cc5ccccc5)C(=O)[C@H]3N(CCCCCCO)C(=O)[C@@H]4[C@@H]12` (stereo not given in full): the composite z-score in assay [1] was 0.329; in [2], -0.443; in [3], -0.191; in assay [4], -0.0166; in [5], -0.812; in assay [6], 0.273. Further, the figures for the composite z-score in assay [7], in [9] and in assay [10] were 1.12, -0.474 and -0.249, respectively. In [8], the z-score was -0.843 (inactive).

With `O=C(CS)NCCCCCCNC(=O)[C@H]1C[C@H]2C(=O)N[C@@H](Cc3ccccc3)C(=O)N2[C@H]1c1ccc(O)cc1`, the composite z-score in [1] is -0.361; in assay [2], 0.375; in assay [3], -0.132; in [4], 0.836; in [5], 0.51; in [6] it was 1.34. The composite z-score was 1.36 in [7], -0.571 in [9] and -0.928 in assay [10]. For the same compound, the z-score in assay [8] was 0.234 (inactive).

Turning to `COCCOC(=O)N1C(=O)[C@@]2(c3cc(C#CC4=CCCCC4)ccc31)[C@H](c1ccc(O)cc1)N1[C@H](c3ccccc3)[C@H](c3ccccc3)OC(=O)[C@H]1[C@@H]2C(=O)N1CCN(c2ncccn2)CC1`, the composite z-score in assay [1] was 0.875; in [2], -0.0653; in assay [3] it was -0.141; in assay [4], -0.164; in assay [5] it was -1.58; in assay [6], 0.576. Besides, the figures for the composite z-score in assay [7], in assay [9] and in assay [10] were -0.0176, -0.841 and -0.277, respectively. Further, in assay [8], the z-score is 0.214 (inactive).

For the compound `[N-]=[N+]=Nc1ccccc1C[C@]1(C(N)=O)N=C(c2ccc(OCCCO)cc2)O[C@H]1c1ccccc1N=[N+]=[N-]`, the composite z-score in assay [1] amounted to 0.12; in [2] it was 0.902; in assay [3], 0.0598; in assay [4], 1.05; in assay [5], 1.23; in [6], 1.42. Besides, the composite z-score in assay [7] was 1.21; in assay [9], 0.359; in assay [10], -0.0237. The z-score in assay [8] is -1.08 (inactive).

As for `COc1cccc(/C=C/C=O)c1`, the composite z-score is 0.278 in assay [1]; 0.187 in assay [2]; 0.0726 in [3]; 0.505 in assay [4]; 0.367 in assay [5]; -0.437 in assay [6]. Besides, the composite z-score in assay [7] is -0.443; in assay [9], 0.375; in assay [10], 0.57. In addition, in assay [8], the z-score was 1.02 (inactive).

`C=CCN1C(=O)[C@@]2(CCS(=O)(=O)c3ccccc3)N=C(c3ccc(OCCCO)cc3)O[C@H]2c2ccccc21`: the composite z-score in [1] turned out to be 0.162; in [2], 0.42; in assay [3], 0.0076; in assay [4], 0.362; in assay [5], 1.44; in [6], 1.72. The values for the composite z-score in [7], in [9] and in [10] were 1.24, 1.03 and -0.0672, respectively. Also, the z-score in [8] is -3.77 (inactive).

Take `[N-]=[N+]=NCc1ccccc1C[C@@]1(C(=O)N2CCOCC2)N=C(c2ccc(OCCCO)cc2)O[C@@H]1c1ccccc1`: the composite z-score in assay [1] worked out at 0.458; in [2], 0.572; in [3] it was 0.0654; in [4], 1; in assay [5], 1.44; in assay [6], 1.79. For the same compound, the composite z-score in assay [7] was determined as 1.1; in assay [9], 0.705; in assay [10], 0.0749. In assay [8], the z-score was -4.48 (inactive).

Regarding `CN1C(=O)C2C=CC(C(O)c3ccccn3)N(N(c3ccccc3)c3ccccc3)C2C1=O` (stereo not given), the composite z-score in [1] is 0.733; in assay [2], 0.0014; in assay [3], 0.0276; in assay [4], 0.0491; in [5], 0.594; in [6] it was 0.899. Also, the composite z-score in assay [7] is 0.622; in [9], 0.613; in assay [10], 0.245. Further, the z-score in assay [8] is 0.164 (inactive).

As to `CCCCC(O)C1C=CC2C(=O)N(c3ccccc3)C(=O)C2N1Nc1ccc(C(C)C)cc1` (stereo not given), the composite z-score in assay [1] was -0.158; in [2] it was -0.534; in [3], 0.0662; in [4], 0.47; in assay [5] it was 1.44; in assay [6], 1.85. The composite z-score in [7] is 0.697; in assay [9], 1.13; in assay [10], -0.217. In assay [8], the z-score is -0.875 (inactive).

For the compound `C=CCN1C(=O)[C@@]2(O[C@@H](CCn3cc([C@H](O)c4ccccc4)nn3)[C@H]([Si](C)(C)c3ccc(OC)cc3)[C@H]2C)c2cc(N3CCC3=O)ccc21`, the composite z-score was 0.211 in [1]; 0.175 in assay [2]; -0.0894 in [3]; 0.383 in assay [4]; -0.496 in assay [5]; 0.997 in assay [6]. The values for the composite z-score in assay [7], in [9] and in assay [10] were 1.25, -0.259 and -0.13, respectively. The z-score in [8] is -1.88 (inactive).

With `COC(=O)c1c(CC[C@@H](CO)NC(=O)N[C@H](Cn2cc(C3(O)CCCCC3)nn2)C(C)C)oc(C(C)=O)c1C(=O)OC`, the composite z-score was -0.413 in assay [1]; 0.945 in [2]; -0.003 in assay [3]; 0.815 in assay [4]; 0.759 in assay [5]; 0.759 in [6]. The composite z-score in assay [7] was 1.07; in assay [9], 0.253; in assay [10] it was -0.0237. The z-score in assay [8] is 0.324 (inactive).

Consider `COCCOC(=O)N1C(=O)[C@@]2(c3cc(C#CCNC(N)=O)ccc31)[C@H](C(=O)N1CCc3cc(OC)c(OC)cc3C1)[C@H]1C(=O)O[C@H](c3ccccc3)[C@H](c3ccccc3)N1[C@@H]2c1ccccc1OCCO`, for which the composite z-score in assay [1] is -0.178; in assay [2] it was 1.05; in [3], -0.0908; in [4], 0.371; in assay [5] it was 0.749; in assay [6], 0.202. Moreover, the values for the composite z-score in assay [7], in assay [9] and in assay [10] were 0.869, 0.31 and -0.191, respectively. Besides, in [8], the z-score was -0.902 (inactive).
